“And” between values parts separate entries of the source, which are not always exact repeats. Identical values can stand only once. Hit rate of the full screen: of about 240,000 compounds, about 1,300 (0.54%) were called active. Not shown: some 1% with an inconclusive outcome. Calls follow the shape of the dose curve; as a rule, active = well fitted inhibition curve with a large enough effect; inconclusive = small, poorly fitted or top-dose-only effect; inactive = flat fitted curve, though single readings scatter. Only a selection was taken, and actives are over-represented in it overall. A structure can be active in one record and inactive in another. Where a SMILES comes first, the peptide text is derived from it. Bridges are numbered along the chain shown (N, C = ends).
Potency is read from the fitted curve at half-maximal effect.

ATP-dependent DNA helicase Q1 (Homo sapiens), sequence (P46063 whole entry, looked up): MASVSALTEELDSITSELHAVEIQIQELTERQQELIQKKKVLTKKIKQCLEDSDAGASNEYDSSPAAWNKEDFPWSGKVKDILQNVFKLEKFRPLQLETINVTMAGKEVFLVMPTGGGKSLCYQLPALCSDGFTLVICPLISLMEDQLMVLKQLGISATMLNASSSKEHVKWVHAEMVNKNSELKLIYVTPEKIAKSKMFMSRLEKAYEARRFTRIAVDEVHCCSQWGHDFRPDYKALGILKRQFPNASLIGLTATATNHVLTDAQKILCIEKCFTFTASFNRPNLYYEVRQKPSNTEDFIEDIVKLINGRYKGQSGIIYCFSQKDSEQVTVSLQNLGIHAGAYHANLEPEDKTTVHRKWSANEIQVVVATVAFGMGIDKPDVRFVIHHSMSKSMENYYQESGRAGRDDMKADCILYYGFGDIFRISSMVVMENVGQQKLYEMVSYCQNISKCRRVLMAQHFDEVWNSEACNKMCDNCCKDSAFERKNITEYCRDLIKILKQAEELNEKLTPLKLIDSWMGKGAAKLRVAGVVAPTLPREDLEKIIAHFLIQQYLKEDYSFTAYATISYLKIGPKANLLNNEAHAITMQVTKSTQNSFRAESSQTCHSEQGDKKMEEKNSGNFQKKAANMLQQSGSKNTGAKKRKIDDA

For this test, the target named is ATP-dependent DNA helicase Q1 (Homo sapiens) (UniProt P46063). In words: qHTS Assay for Inhibitors of RecQ-Like Dna Helicase 1 (RECQ1). Also: nearly all actives have a fitted effect of over 30% in size.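 As to activity, negative = inhibition: plate controls were vehicle for no effect and no enzyme for full effect.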 As to conditions: RECQ1 DNA unwinding, red fluorescence kinetic read; series mostly up to 57.3 µM; activity, negative = inhibition: at the top concentration. The essentials:
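50 nM RECQ1T1 preincubated 15 min with compound in Tris pH 8.0 buffer with MgCl2, DTT, Tween-20 and 2.5 ug/ml poly(dI-dC); started with 200 nM TAMRA/BHQ-2 forked duplex and 2 mM ATP. Unwinding read as fluorescence (525/598 nm), two reads 2 h apart.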
Take `O=c1cc(-c2ccc(O)c(O)c2)oc2cccc(O)c12`: the Potency is 25.1 µM (active). `O=c1nc2s/c(=C\c3ccco3)c(=O)n2nc1Cc1ccccc1`: the Potency is 5.01 µM (active). In the case of `Cc1cccc(-n2nc3c(c2NC(=O)c2ccc(Br)o2)CSC3)c1C`, the Potency was 35.5 µM (active). Regarding `COc1ccc(C2=Nn3c(nnc3-c3ccccc3O)SC2)cc1`, the “activity, negative = inhibition” value is -2.95% (inactive). For `O=C1c2cccnc2C(=O)N1Cc1cccs1`, the “activity, negative = inhibition” value is -1.48% (inactive). Regarding `COc1ccc(CCCOC(Cn2ccnc2)c2ccc(OC)cc2)cc1` (configuration not stated), the call was inactive.

Regarding `CC(=O)Nc1ccc(Nc2c3ccccc3nc3ccccc23)cc1`, the Potency is 14.1 µM (active). `Cc1nnnn1/C(=C\c1ccccc1)C(=O)OCC(=O)N1CC2(C)CC1CC(C)(C)C2` (configuration not stated): the “activity, negative = inhibition” value is 4.69% (inactive). With `O=C1N/C(=C/c2cccn2-c2ccccc2)C(=O)N1c1cccc(Cl)c1`, the “activity, negative = inhibition” value was -3.29% (inactive).

Take `Cc1cccc(-c2cc(=O)c3cc(C)ccc3o2)c1`: the “activity, negative = inhibition” value was -3.41% (inactive). On to `COc1ccc(NC(=O)CSc2nc(NS(=O)(=O)c3ccc(C)cc3)cc(=O)[nH]2)cc1`, for which the Potency is 35.5 µM (active). Regarding `COC(=O)c1ccc(C(NC(=O)OCc2ccccc2)/C(F)=C/[C@@H](C)C(=O)O)cc1` (some centres not stated), the “activity, negative = inhibition” value is 12.5% (inactive). In the case of `CCCCc1nn(-c2ccccc2C(F)(F)F)c(=O)n1Cc1ccc(-c2ccccc2S(=O)(=O)NC(=O)c2sccc2C)cc1`, the “activity, negative = inhibition” value is -28.1% (inactive).

For `Cc1cccc(NC(=O)CN2C(=O)c3ccccc3C2=O)c1C`, the Potency entry was “inactive”. In the case of `C=C1CCN(Cc2ccc(OC)cc2)S(=O)(=O)c2ccccc21`, the “activity, negative = inhibition” value was -11.7% (inactive). Regarding `COc1ccc(C[C@H](C(=O)O)N2C(=O)c3ccc(C(=O)O)cc3C2=O)cc1`, the call was inactive. `COc1ccccc1NC(=S)N1CCN(C(c2ccccc2)c2ccccc2)CC1`: the “activity, negative = inhibition” value is -5.7% (inactive). As to `CCCCCCOC(=O)NCC(O)c1ccccc1` (configuration not stated), the result was inactive. Regarding `CC(=O)OC1C([N+]2(C)CCCCC2)C[C@H]2C3CC[C@H]4C[C@H](OC(C)=O)C([N+]5(C)CCCCC5)CC4(C)C3CCC12C` (some centres not stated), the “activity, negative = inhibition” value was 44.6% (inactive).

Consider `Cc1ccc(CNC(=O)C2(C(F)(F)F)C/C(=C\CCO)CCCO2)o1` (configuration not stated), for which the Potency entry is “inactive”. Same read-out and setting: to `N#C/C(=C\c1ccc(O)c(O)c1)C(=O)NCc1ccccc1` belongs “inactive and 31.6 µM (active)”. Regarding `CCc1ccc2nc3sc(C(=O)Nc4nnc(CC)s4)c(N)c3cc2c1`, the Potency is 31.6 µM (active). Regarding `C=CCCN(C(Cc1ccccc1)C(=O)OC)S(=O)(=O)c1cc(Br)ccc1Br` (configuration not stated), the outcome was inactive.

With `O=c1cc(-c2ccc(O)cc2)oc2c(-c3cc(-c4cc(=O)c5c(O)cc(O)cc5o4)ccc3O)c(O)ccc12`, the “activity, negative = inhibition” value is -15.9% (inactive). `CC(Cc1ccccc1)C(=O)N(C)Cc1ccccc1` (configuration not stated): the outcome was inactive. With `Cc1ccc(-c2nc(SCC(=O)Nc3ccccc3OC(F)F)c3c(C)c(C(=O)O)sc3n2)cc1`, the Potency is 25.1 µM (active). `Oc1ccc(N=Cc2c(O)ccc3ccccc23)cc1`: the “activity, negative = inhibition” value was -11.2% (inactive). On the same count and under the same terms, for `C[C@@H](O)[C@@H]1NC(=O)[C@H](CCCCN)NC(=O)[C@H](Cc2c[nH]c3ccccc23)NC(=O)[C@H](Cc2ccccc2)NC(=O)[C@H](Cc2ccccc2)NC(=O)[C@H](CC(N)=O)NC(=O)[C@H](CCCCN)NC(=O)[C@@H](NC(=O)[C@@H]2CCCN2)CSSC[C@@H](C(=O)N[C@@H](CCCCN)C(=O)O)NC(=O)[C@H](CO)NC(=O)[C@H](CO)NC(=O)[C@H](Cc2ccccc2)NC1=O` (H-PCKNFFWKTFSSCK-OH; disulfide 2-13) the value was -3.25% (inactive).

Consider `CCOc1ccc(/C=C2\SC(=S)N(NC(=O)c3ccncc3)C2=O)cc1OC`, for which the “activity, negative = inhibition” value is -4.45% (inactive). Take `Cc1c(-c2cccc(Cl)c2)nc2ccccc2c1C(=O)OCC(=O)N(C)C1CCS(=O)(=O)C1` (configuration not stated): the “activity, negative = inhibition” value was -13% (inactive). For `COC(=O)c1ccc([C@@H](O)[C@H](C)C(=O)CC(=O)OC(C)(C)C)cc1`, the result was inactive. Consider `COc1c(O)cc2oc(-c3ccc(O)c(O)c3)cc(=O)c2c1O`, for which the Potency is 11.2 µM (active) and 8.91 µM (active).

As to `C[C@@H]1C(c2ccc(F)cc2)=NN(c2ccc(Br)cc2)[C@H]1C(=O)N1CCOC1=O`, the Potency is 25.1 µM (active). The same measure, in the same setting: for `O=[N+]([O-])c1cc(S(=O)(=O)Nc2cccc(Cl)c2)ccc1N=Nc1c(O)[nH]c2ccccc12` the value was “inactive”.

`CCC(C)[C@@H](N)C(=O)O` (some centres not stated): the compound was classed as inactive. Turning to `O=C(NCc1ccccn1)[C@]1(C(F)(F)F)C[C@H](CCc2ccccc2)CCCO1`, the compound was classed as inactive. Regarding `O=C(N/N=C/c1c(Cl)[nH]c2ccccc12)c1sc2ccccc2c1Cl`, the “activity, negative = inhibition” value is -7.76% (inactive). As for `O=C(N/N=C/c1ccccn1)c1cccnc1`, the “activity, negative = inhibition” value was 6.97% (inactive).

Regarding `COc1ccc(NC(=O)COc2ccc(C(=O)OCC(=O)N(C)C3CCS(=O)(=O)C3)cc2OC)cc1` (configuration not stated), the compound was called inactive. With `CCOC(=O)COc1cc(O)c2c(=O)cc(-c3ccccc3)oc2c1`, the “activity, negative = inhibition” value was -4.89% (inactive). As for `COc1ccc(Br)cc1C1C2C=CCC(C)C2C(=O)N1Cc1ccccc1` (configuration not stated), the result was inactive. As for `CN(C(=O)COC(=O)c1cc(-c2ccco2)nc2ccccc12)C1CCS(=O)(=O)C1` (configuration not stated), the Potency was 14.1 µM (active). As for `C=C1/C(=C\C=C2\CCCC3(C)C2CCC3C(C)/C=C/C(O)C2CC2)CC(O)CC1O` (configuration not stated), the “activity, negative = inhibition” value is -13% (inactive). On to `COCCNC(=O)/C(C#N)=C/c1cccc(OCc2ccccc2)c1`, for which the “activity, negative = inhibition” value was -4.31% (inactive). Turning to `O=C1C2C(c3ccccc3)CC=CC2C(c2ccoc2)N1Cc1ccccc1` (configuration not stated), the call was inactive. In the case of `Cc1cc2nc3c(=O)n(Cc4ccccc4)c(=O)[nH]c3nc2cc1N`, the “activity, negative = inhibition” value is -6.41% (inactive). Take `CCCN1CCC(=O)N(C(CSc2ccc(OC)cc2)Cc2ccccc2)CC1` (configuration not stated): the “activity, negative = inhibition” value was -7.69% (inactive).

Values taken from PubChem BioAssay AID2549 (National Center for Advancing Translational Sciences (NCATS), 2010).
